Source: PubChem BioAssay AID372 (MTDP, 2006)
Among all 100,000 compounds or so, about 770 (0.77%) were called active. The sample holds actives, similar compounds and a random draw of the others, so the mix is not that of the screen. A number with no mark means an inactive call. Rule as the data show it: active = inhibition above about 50%; inactive = the rest.

biological target: Gag-Pol polyprotein (Human immunodeficiency virus type 1 group M subtype B (isolate HXB2)) (UniProt P04585); assay: RNase H inhibition, HIV 1 Gag Pol polyprotein, FRET biochemical assay, screening (AID 372); conditions: HIV-1 RT RNase H, FRET RNA/DNA substrate fluorescence; at 10 µM; active compounds read high

Structure (SMILES) | inhibition
COc1ccc(C(=O)Nc2cccc(-c3nc4cc(C)c(C)cc4o3)c2)cc1[N+](=O)[O-] | 52% (active)
CC(=O)c1cccc(NC(=O)C2CCCCC2)c1 | 0%
CC(Nc1cc(Cl)ccc1[N+](=O)[O-])c1ccc(Br)cc1 (stereo unspecified) | 54% (active)
O=C(CC1SC(=Nc2ccccc2)N(c2ccccc2)C1=O)Nc1ccc(F)cc1 (stereo unspecified) | 14%
CC(=O)N/N=C/c1ccc(-c2ccc([N+](=O)[O-])cc2Br)o1 | 13%
CC(=O)c1ccc(C)cc1OC(=O)c1ccc(Cl)cc1 | 21%
C/C(=C\c1cccc2ccccc12)[N+](=O)[O-] | 53% (active)
Cc1nn(CC(=O)Nc2sc3c(c2C#N)CCCC3)c(C)c1[N+](=O)[O-] | 8%
COc1ccc(NC(=O)C(=O)NCc2ccc(Cl)cc2)cc1 | 52% (active)
O=C(/C=C/c1cccc([N+](=O)[O-])c1)Nc1ccc2nn(-c3ccccc3)nc2c1 | 43%
COc1ccc(CSCC(=O)N/N=C/c2c(Cl)cccc2Cl)cc1 | 60% (active)
Cc1ccc(-n2c(O)c(/C=C3\C=Nc4ccccc43)c(=O)[nH]c2=S)cc1 | 15%
O=C1NC(=O)N(c2ccc3c(c2)OCO3)C(=O)/C1=C/c1ccc(-c2cccc([N+](=O)[O-])c2)o1 | 0%
Oc1ccccc1/C=N/n1c(-c2ccccc2)n[nH]c1=S | 11%
COc1cc(/C=c2/sc3nc4c(C)c(C)ccc4n3c2=O)cc(OC)c1OC(C)=O | 8%
O=C(NCC1CCCO1)/C(=C/c1cccc(Oc2ccccc2)c1)NC(=O)c1ccccc1 (stereo unspecified) | 0%
O=Cc1ccc(-c2ccc(OC(F)(F)F)cc2)o1 | 7%
Cc1sc(NC(=O)C2C3C=CC(C3)C2C(=O)O)c(C(N)=O)c1C (stereo unspecified) | 6%
CN(C)c1nc(-c2ccccc2)c2cc(Cl)ccc2n1 | 13%
COC(=O)c1c(NC(=O)c2ccccc2C)sc2c1CCC(C)C2 (stereo unspecified) | 12%
CC(CO)(CO)N=Cc1c(O)n(-c2ccccc2)c(=S)[nH]c1=O | 0%
Cc1cc(/C=C2\C(=O)NC(=O)N(c3ccc(Br)cc3)C2=O)c(C)n1-c1cccnc1 | 2%
Oc1cc(-c2ccccc2)c2c(c1)C1CCCCC1(N1CCOCC1)O2 (stereo unspecified) | 0%
Cc1ccc(C(=O)NC(=S)Nc2ccc(Cl)c(-c3nc4ccc(C)cc4o3)c2)cc1 | 15%

Structure (SMILES) | inhibition
COc1ccc([N+](=O)[O-])cc1-c1ccc(/C=N/n2cnnc2)o1 | 57% (active)
Cc1ccc(/C=C2\SC(=S)N(CCC(=O)Nc3nccs3)C2=O)cc1 | 51% (active)
Cc1cc(/C=C2\C(=O)NC(=S)N(c3cccc(Cl)c3)C2=O)c(C)n1-c1ccc(Cl)cc1 | 40%
O=C(Nc1ccc(Cl)c(-c2nc3ncccc3o2)c1)c1ccc(Cl)cc1Cl | 6%
O=C1C=C/C(=N\S(=O)(=O)c2ccc(Cl)cc2)C=C1Cl | 37%
C=CCN1C(=O)/C(=C\c2ccc(-c3ccc(C(=O)OCC)cc3)o2)C(=O)NC1=S | 45%
Clc1ccc(Nc2nc(Oc3ccccc3)nc(N3CCOCC3)n2)cc1 | 15%
O=C(/C=C/c1ccco1)Nc1ccc2oc(-c3ccccc3)nc2c1 | 15%
CC1=NN(c2ccc(C)cc2)C(=O)/C1=C\c1ccc2c(c1)OCO2 | 2%
CCOC(=O)c1ccc(-c2ccc(/C=C3/C(=O)NC(=O)N(Cc4ccco4)C3=O)o2)cc1 | 34%
O=C(c1ccccc1)c1ccc(NC(=O)c2sc3ccccc3c2Cl)cc1 | 18%
O=C(N/N=C/c1ccc(Cl)c([N+](=O)[O-])c1)c1ccc(O)c(O)c1 | 53% (active)
O=C(Nc1c(Cl)cccc1Cl)c1ccccc1 | 7%
O=C(Nc1ccc(F)cc1F)c1cccc(I)c1 | 4%
CCOC(=O)C1CCCN(C(=O)c2cc(C(=O)OC)cc([N+](=O)[O-])c2)C1 (stereo unspecified) | 16%
O=c1[nH]c(=S)n(-c2ccccc2)c(O)c1/C=C1\C=Nc2ccccc21 | 56% (active)
C/C(=N\NC(=O)c1cc(C2CC2)[nH]n1)c1ccc(C)cc1 | 8%
CCN(CC)c1ccc(/C=N/Nc2nc(-c3cc4cccc(OC)c4oc3=O)cs2)c(O)c1 | 53% (active)
Cc1cccc(NC(=O)C(=O)NNC(=O)c2ccccc2C)c1 | 4%
O=C1N=c2ccc(Br)cc2=C1c1sc(=O)n(-c2cccc(Cl)c2)c1S | 50% (active)
C=CCN1C(=O)/C(=C\c2ccc(O)c(OCC)c2)C(=O)NC1=S | 11%
CC(=O)Oc1ccc(-c2cccc(C(=O)Nc3ccccc3Cl)c2)cc1 | 16%
Nc1ccc(-c2nc3ccccc3[nH]2)c(N)c1 | 4%
C=CCNC(=O)Nc1ccc2nc(-c3ccccc3)c(-c3ccccc3)nc2c1 | 15%

Structure (SMILES) | inhibition
Cc1ccc(S(=O)(=O)/N=C/c2ccc(F)cc2)cc1 | 0%
COc1ccc2c(c1)CC/C(=C\c1ccc([N+](=O)[O-])cc1)C2=O | 4%
COc1cccc(NC(=O)c2ccc(CN(c3ccc(C)c(C)c3)S(C)(=O)=O)cc2)c1 | 3%
Oc1ccc(-c2nc(-c3ccccc3)c(-c3cccs3)[nH]2)cc1O | 63% (active)
CN1C(=O)CS/C1=N/S(=O)(=O)c1ccc([N+](=O)[O-])cc1 | 10%
Cc1cc(C)c2nc3s/c(=C\c4ccc(Cl)cc4Cl)c(=O)n3c2c1 | 0%
N#C/C(=C\Nc1ccc(S(=O)(=O)Nc2nccs2)cc1)c1nc(-c2ccc(-c3ccccc3)cc2)cs1 | 16%
COC(=O)c1ccccc1NC(=O)c1cc(=O)[nH]c2ccccc12 | 1%
Cc1cc2nc(-c3cccc(NC(=O)/C=C/c4ccco4)c3)oc2cc1C | 12%
COc1cc(/C=C2/SC(=S)NC2=O)cc(Cl)c1OS(=O)(=O)c1ccc(C)cc1 | 54% (active)
CCOC(=O)C1=C(C)N=c2s/c(=C\c3ccc([N+](=O)[O-])o3)c(=O)n2C1c1ccc(SC)cc1 (stereo unspecified) | 20%
COc1ccc(C(Nc2ccccc2)P(=O)(OC(C)C)OC(C)C)cc1 (stereo unspecified) | 10%
Cc1c(C(=O)Oc2ccc3c(c2)C(C)CC(C)(C)N3)cccc1[N+](=O)[O-] (stereo unspecified) | 21%
CC(C)(C)N(Cc1ccccc1)C(=O)CCCN1C(=O)/C(=C/c2cccs2)SC1=S | 37%
Cc1ccc(-c2ccccc2)n1-c1ccc(Cl)c(C(=O)O)c1 | 3%
CSc1nnc2c(n1)[nH]c1c(C)cccc12 | 10%
O=C1NC(=S)N(c2ccc(Br)cc2)C(=O)/C1=C/C=C/c1ccco1 | 16%
COc1ccccc1C(=S)N1CCOCC1 | 70% (active)
COc1cccc(Nc2nc(-c3cc4cc(Br)ccc4oc3=O)cs2)c1 | 12%
Cc1nnc(C)n1/N=C/c1ccc(Cl)cc1 | 2%
Oc1cccc(/C=N/Nc2nc(-c3ccc(Br)cc3)cs2)c1 | 16%
CC(C)OC(=O)COc1ccc2c(c1)oc(=O)c1ccccc12 | 0%
COc1cc(/C=C(\C#N)C(=O)Nc2ccc(F)cc2)c([N+](=O)[O-])cc1OC | 3%
COc1ccc(C(=O)Nc2ccc(/C=C/C(=O)c3ccccc3)cc2)cc1 | 8%

Structure (SMILES) | inhibition
O=C(Nc1ccc(Cl)cc1Cl)c1ccccc1Cl | 3%
COc1cc(C)cc2oc(=O)c(Cc3ccccc3)c(C)c12 | 22%
CCc1c(C)sc(NC(=O)C2CC3CCC2C3)c1C#N (stereo unspecified) | 21%
Cc1ccc(/C=C2\SC(=S)N(CCCC(=O)Nc3ccc(C)cc3)C2=O)cc1 | 10%
Cc1cc(C)c(C=Nc2cc([N+](=O)[O-])ccc2C)c(C)c1 | 11%
CCc1cccc(C)c1NC(=O)/C(C#N)=C/c1ccccc1 | 4%
CCOC(=O)C1=C(O)/C(=C/c2ccc(O)c(OC)c2)SC1=Nc1ccccc1 | 50% (active)
CC(=O)c1cc(C#N)c(SCC(=O)c2ccc(O)c(O)c2)nc1C | 75% (active)
O=C(c1ccc([N+](=O)[O-])cc1[N+](=O)[O-])N1CCN(C(c2ccccc2)c2ccccc2)CC1 | 2%
Brc1ccc(CN2CCN(c3ncccn3)CC2)s1 | 1%
COc1cc2ccccc2cc1C(=O)Nc1ccc(Cl)c(Cl)c1 | 24%
CCOC(=O)C1=C(C)N=c2s/c(=C\c3ccc(-c4cc(C)c(C)c([N+](=O)[O-])c4)o3)c(=O)n2C1c1ccccc1 (stereo unspecified) | 46%
CC(C)(C)C(=O)CC(=O)c1ccccc1 | 10%
O=C(N/N=C/c1cccc(/C=N/NC(=O)c2cccnc2)c1)c1cccnc1 | 0%
O=C(O)/C=C\C(=O)Nc1ccc(N2CCOCC2)c(C(=O)O)c1 | 5%
O=C1C=CC(=NS(=O)(=O)c2ccc(Cl)cc2)C=C1 | 28%
CCOC(=O)c1ccc(NC(=O)Cc2ccc(Br)cc2)cc1 | 3%
O=C(c1ccccc1)c1cc(Cl)cc2c1NC(C(=O)O)C1CC=CC21 (stereo unspecified) | 30%
O=C1NC(=S)S/C1=C\c1cn(Cc2ccc(Cl)cc2)c2ccccc12 | 31%
CCc1nc(NC(=O)NS(=O)(=O)c2ccccc2C(=O)OC)nc(OC)n1 | 6%
N#C/C(=C/c1ccc(Sc2ccccc2)o1)c1nc2ccccc2[nH]1 | 15%
COc1ccc(OC)c(NC(=O)CN(CCc2ccccc2)S(=O)(=O)c2ccccc2)c1 | 15%
Cc1cc(C)nc(SCC(=O)c2ccc(F)cc2)n1 | 13%
O=S(=O)(Nc1ccc(F)cc1F)c1ccc2ccccc2c1 | 15%
